Bioassay records deposited in PubChem BioAssay by The Scripps Research Institute Molecular Screening Center.
Most compounds without a hit are left out; they make up all but 1.3% or so of the library.
EBNA-1 inhibitor = blocks EBNA-1 binding to DNA | EBNA-1 DNA binding, fluorescence polarization | inhibition, % at 14.8 µM | 300,000 compounds, 0.34% hits | AID 1950; in the data active means inhibition above about 28%
PREPL inh = inhibitors of human prolyl oligopeptidase-like enzyme PREPL | 320,000 compounds, 0.68% hits | inhibition, % at 5.96 µM | recombinant PREPL, fluorescence polarization activity-based probe | AID 2751 | Q4J6C6; in the data active means inhibition above about 43%;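 further: 0% = enzyme with DMSO and 100% = wells lacking enzyme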
LYPLA2 inh = LYPLA2 (human) inhibition in PME1 counter-screen | 320,000 compounds, 0.38% hits | AID 2177 | recombinant LYPLA2, FP-Rh probe fluorescence polarization | O95372 | inhibition, % at 5.9 µM;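 active means inhibition above the screen-wide mean plus 3 SD, limit set per campaign, cut at about 26% in these data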;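 further: 0% = LYPLA2 with DMSO and 100% = wells lacking LYPLA2 enzyme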
LYPLA1 inh = counter-screen for PME1 inhibitors: inhibitors of human LYPLA1 | O75608 | recombinant LYPLA1, FP-Rh probe fluorescence polarization | inhibition, % at 5.9 µM | 320,000 compounds, 0.16% hits;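 active means inhibition above the mean of all tested compounds plus 3 SD, set per campaign, cut at about 14% in these data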;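 further: inhibitors block serine hydrolase probe labeling of LYPLA1 so polarization falls; 0% = enzyme with DMSO and 100% = wells lacking LYPLA1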
Target sequence (O75608 whole entry, looked up): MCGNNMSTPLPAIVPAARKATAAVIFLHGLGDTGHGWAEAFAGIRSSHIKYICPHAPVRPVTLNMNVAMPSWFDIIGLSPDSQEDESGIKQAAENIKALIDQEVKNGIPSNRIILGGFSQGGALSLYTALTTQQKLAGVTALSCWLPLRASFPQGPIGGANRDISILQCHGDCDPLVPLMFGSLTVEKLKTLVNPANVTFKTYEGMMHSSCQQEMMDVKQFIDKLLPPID
ZTA counter = counter-screen for EBNA-1 inhibitors: inhibitors of Epstein-Barr virus ZTA; inhibition, % at 11 µM; AID 2234; P03206; ZTA-DNA binding, fluorescence polarization; 320,000 compounds, 0.15% hits; in the data active means inhibition above about 33%
Target sequence (P03206 whole entry, looked up): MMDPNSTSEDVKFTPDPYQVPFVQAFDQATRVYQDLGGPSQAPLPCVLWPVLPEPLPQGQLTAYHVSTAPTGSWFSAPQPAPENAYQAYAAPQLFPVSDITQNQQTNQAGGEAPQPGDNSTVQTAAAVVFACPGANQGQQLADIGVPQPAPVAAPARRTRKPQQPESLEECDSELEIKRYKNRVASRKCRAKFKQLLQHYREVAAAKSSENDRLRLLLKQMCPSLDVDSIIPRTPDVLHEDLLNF
LYPLA2 confirm = LYPLA2 (human) inhibition, confirmation counter-screen; AID 2232; 1,100 compounds, 72% hits; inhibition, % at 5.9 µM; shares compounds with LYPLA2 inh; recombinant LYPLA2, FP-Rh probe fluorescence polarization;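 active means mean inhibition across replicates above the hit cutoff set in the primary screen, cut at about 26% in these data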;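 further: blocked labeling of the enzyme by serine hydrolase FP-Rh probe lowers polarization; 0% = enzyme with DMSO and 100% = wells lacking LYPLA2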
LYPLA2 gel ABPP = inhibitors of human LYPLA2 | shares compounds with LYPLA2 inh | rhLYPLA2 in mouse brain proteome, gel ABPP FP-Rh | inhibition, % at 20 µM | 150 compounds, 30% hits | AID 652029;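 active means inhibition of LYPLA2 enzyme probe labeling above about 50%, limit read from the data; inactive means inhibition below that limit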;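 further: loss of FP-Rh probe labeling of the LYPLA2 gel band measured as band density; 0% = DMSO only control band and 100% = blank gel background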
The depositor's hits bear a star; x = no result given.

SMILES	EBNA-1 inhibitor	PREPL inh	LYPLA2 inh	LYPLA1 inh	ZTA counter	LYPLA2 confirm	others
CCN1CCN(C(=O)C(=O)c2c(C)[nH]c3ccccc23)CC1	-8.2	26.0	-1.4	0.8	5.5	x
O=C(C1CN(C(=O)c2cc3cc(Cl)ccc3o2)c2ccccc2O1)N1CCCCC1 (stereo not drawn)	x	24.4	-0.2	0.3	-7.0	x
COCc1cc(C)nc2sc(C(=O)Nc3nccs3)c(N)c12	11.9	7.1	3.0	1.9	18.0	x
COc1ccc(S(=O)(=O)NCc2ccccn2)cc1NC(=O)c1ccccc1C	-21.1	0.3	-9.0	0.3	6.8	x
O=C(CCCN1C(=O)c2cccc3cccc(c23)C1=O)N1CCN(c2ccccc2O)CC1	-7.6	-52.0	48.6*	7.6	-3.2	48.7*
CC(C)NC(=O)Nc1ccc2c(c1)CC(=O)N([C@@H](C)CO)C[C@H](C)[C@@H](CN(C)C(=O)NC1CCCCC1)O2	x	7.0	x	x	x	x
Cc1c(Cc2ccccc2)c(=O)oc2cc(OC(=O)c3ccccc3)ccc12	-5.1	-3.6	7.0	-0.9	12.8	x
CS(=O)(=O)Nc1ccc(N2CCN(c3ccc(C(F)(F)F)cn3)CC2)nc1	-11.1	17.0	84.1*	8.5	-18.5	82.6*	LYPLA2 gel ABPP=72.0*
COc1ccc(Oc2ccc(N/C=C3/CCCC3=O)cc2)cc1	-0.5	3.1	40.5*	3.2	-10.3	36.3*
COc1ccc(-c2noc3c2-c2nc(-c4ccc(C)cc4)sc2CC3)cc1	12.6	-1.3	40.4*	0.2	-1.7	-7.8
Cc1nnc(SCC(=O)c2ccc([N+](=O)[O-])cc2)s1	8.5	23.5	11.2	2.6	-0.5	x
NS(=O)(=O)c1cnccc1Oc1cccc(Cl)c1	-7.9	-4.2	2.3	-1.6	-14.2	x
COC(=O)[C@@H]1C[C@@H](c2ccccc2)[C@H](C)C1(C)C	3.2	13.9	-2.3	-1.6	-23.4	x
Cc1c(Cc2ccccc2)c(=O)oc2cc(OCc3ccc(C(=O)O)cc3)ccc12	8.9	-3.8	28.1*	13.4	3.2	52.1*	LYPLA2 gel ABPP=24.0
COc1ccc(N2CCN(C(=O)CNS(=O)(=O)c3ccc(Br)s3)CC2)cc1	0.9	3.2	27.0*	9.8	-3.5	33.5*
Cc1ccccc1NC(=O)c1nn(C)c2c1CS(=O)(=O)c1ccccc1-2	3.4	-9.1	39.8*	1.4	4.3	46.0*
CCCCOc1ccc(CSc2nc(C)[nH]c2[N+](=O)[O-])cc1[N+](=O)[O-]	0.7	12.9	49.8*	11.4	-0.9	54.3*	LYPLA2 gel ABPP=20.0
CCOC(=O)C1CCN(C2=NC(=O)/C(=C/c3ccc(Cl)cc3)S2)CC1	0.3	17.9	31.1*	3.9	6.0	34.7*
COc1cccc(OCC(O)CN2CCN(CCN3C(=O)c4cccc5cccc(c45)C3=O)CC2)c1 (stereo not drawn)	0.1	7.5	31.8*	2.7	-8.6	33.9*
Brc1ccc(CSc2ccc3nnc(-c4cccnc4)n3n2)cc1	-4.0	19.8	6.3	-3.8	-8.6	x
COc1cccc(CN(C)C(=O)c2ccc(Oc3ccccc3)cc2)c1OC	5.6	12.0	29.9*	3.8	-0.7	7.0
CC(NC(=O)C1CCCN(C(=O)c2ccc(Cl)cc2)C1)c1cccc(C(F)(F)F)c1 (stereo not drawn)	x	-11.4	2.9	-0.4	12.2	x
COc1ccc(CN(C(=O)c2snc(C(N)=O)c2N)C(C(=O)NC2CCCC2)c2ccco2)cc1 (stereo not drawn)	2.4	-4.9	-1.1	-0.2	15.2	x
Cc1ccccc1N(C)S(=O)(=O)c1nnc(NC(=O)c2ccco2)s1	4.9	6.2	5.9	2.3	-4.7	x
Cc1cc(NC(=O)CSc2ccc(Cl)cc2)no1	-1.6	-3.4	6.4	1.0	-12.3	x
SMILES	EBNA-1 inhibitor	PREPL inh	LYPLA2 inh	LYPLA1 inh	ZTA counter	LYPLA2 confirm	others
CCCCCCC1CCC(C(=O)Nn2c(C)nc3ccccc3c2=O)CC1 (stereo not drawn)	-3.0	4.4	46.0*	0.8	-19.7	37.0*
Nc1nonc1C(=O)NCCNC(=O)c1ccc(Cl)c(Cl)c1	8.3	-14.9	-1.5	1.1	-8.6	x
O=C(NC1CCc2ccccc21)c1cc(COc2cncc(Cl)c2)on1 (stereo not drawn)	7.0	19.4	42.8*	3.5	-2.6	33.4*
C#CCOCCOCCOCCNc1nc(N2CCN(C(=O)[C@H](CCCCN)n3cc([C@@H](N)CC(C)C)nn3)CC2)nc(N2CCN(C(=O)[C@H](Cc3ccc(O)cc3)n3cc([C@@H](N)CC(C)C)nn3)CC2)n1	-6.2	18.4	-4.5	2.9	-28.0	x
O=C(CNC(=O)c1ccc(S(=O)(=O)N2CCCC2)cc1)N/N=C/c1c(Cl)cccc1Cl	8.3	1.8	26.1*	-1.9	-7.9	21.7
CC(C)/C=C/CN1CCC(Oc2ccc(C(=O)N3CCCC3)cc2)CC1	13.8	-1.6	59.8*	-0.1	4.2	4.7
Cc1cccc(-n2c(CNC(=O)c3ccc(S(=O)(=O)N4CCCCC4)cc3)n[nH]c2=S)c1	2.0	2.2	78.7*	0.3	10.8	4.8
CCOC(=O)c1cnc(SCC(=O)Nc2cc(C(F)(F)F)ccc2N2CCOCC2)nc1N	-3.0	7.3	4.3	1.0	0.8	x
Cc1cc(C)cc(C(=O)NC(=S)Nc2ccc(Cc3ccncc3)cc2)c1	-17.0	1.4	34.1*	-2.2	-10.8	41.3*
O=C(Nc1ccncc1)c1cccc(S(=O)(=O)N2CCN(c3ccc(F)cc3)CC2)c1	9.6	-47.8	40.4*	-11.3	23.5	24.6
CSc1cccc(CN2CCC(Oc3ccc(C(=O)N4CCCCC4)cc3)CC2)c1	9.3	12.1	31.4*	3.8	-0.9	9.1
O=C(NCc1ccc(F)cc1)c1cc2c(s1)CS(=O)(=O)C2	1.1	4.6	1.9	-2.0	-7.2	x
CCCCCCC[N+](CC)(CC)CCCCc1ccc(Cl)cc1	-7.7	25.6	35.0*	2.0	-7.4	29.8*
O=C(O)c1ccc(N2C(=O)CC(SC(=NCc3ccc4c(c3)OCO4)Nc3ccccc3)C2=O)cc1 (stereo not drawn)	-3.3	-5.2	7.4	-0.8	15.1	x
C[C@@H]1O[C@@H](OC[C@H]2O[C@@H](Oc3cc(O)c4c(=O)cc(-c5ccc(O)c(O)c5)oc4c3)[C@H](O)[C@@H](O)[C@@H]2O)[C@H](O)[C@H](O)[C@H]1O	x	28.1	x	x	x	x
COc1cccc(NC(=O)CN2C(=O)COc3ccc(S(=O)(=O)N4CCOCC4)cc32)c1	-3.4	-0.7	37.9*	-1.0	-11.8	35.2*
O=C1C2CCCCN2C(=O)N1CCCCN1CCN(c2ccc([N+](=O)[O-])cc2)CC1 (stereo not drawn)	0.5	28.3	30.9*	5.7	7.2	16.0
CCN1CCc2c(sc(NC(=O)c3ccc(C(=O)c4ccccc4)cc3)c2C(N)=O)C1	1.6	23.6	26.3*	-1.9	10.9	24.9
O=C(c1cccc(F)c1)N1CCN(C(=O)C(c2ccccc2)c2ccccc2)CC1	-9.8	12.6	2.7	-0.7	12.3	x
